# Source: PubChem BioAssay (National Center for Advancing Translational Sciences (NCATS))
# A selection: hits, their analogues and other compounds. The true share with any hit is near 19%.
# TDP1 cell noCPT – qHTS for Inhibitors of human tyrosyl-DNA phosphodiesterase 1 (TDP1): qHTS in cells in absence of CPT; 15% of 420,000 active; Potency, µM (titrated, usually from 46.2 µM), for the others: at the highest dose activity change, negative = growth inhibition, hits mostly inhibitors; DT40 Tdp1-/- hTDP1 cells, no CPT, ATP luminescence, 48 h; also: potency is read from the fitted curve at half-maximal effect; % is scaled to controls: 0 for no effect and ±100 for the full control effect; nearly all actives have a fitted effect of over 55% in size
#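 Camptothecin absent (DMSO only). Human TDP1-complemented DT40 knockout cells, 400 cells/well, 37 °C for minimum 48 hr; ATP measured via CellTiter-Glo, 30 min dark incubation, luminescence.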
# SW480 rereplic – induces DNA re-replication in SW480 colon adenocarcinoma cells; SW480 DNA re-replication, Hoechst DNA content imaging, 48 h; Potency, µM (titrated, usually from 46.1 µM), without a hit: top-dose re-replication activation, hits mostly activators; 1.8% of 340,000 active; AID 624297; also: potency is read from the fitted curve at half-maximal effect; % of control where 0% means no effect; nearly all actives have a fitted effect of over 55% in size
#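 Compounds, transferred as 23 nL by pin tool, were incubated with cells for 48 hr; DNA content per nucleus was then quantified by Hoechst staining and fluorescence plate imaging.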
# DT40 TDP1 CPT – growth inhibition of DT40 Tdp1-/-;hTDP1 cells with camptothecin (screen for TDP1 inhibitors) | Potency, µM (highest dose often 46.2 µM), inactives show at the highest dose activity change, negative = growth inhibition, most hits filed as inhibitors | chicken DT40 Tdp1-/-;hTDP1 cells + 20 nM CPT, ATP luminescence, 48 h | AID 686979 | 12% of 420,000 active; also: potency is read from the fitted curve at half-maximal effect; % is scaled to controls: 0 for no effect and ±100 for the full control effect; nearly all actives have a fitted effect of over 55% in size
#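 Chicken DT40 Tdp1-/- cells complemented with human TDP1, 400 cells/well, exposed to compounds plus 20 nM camptothecin for at least 48 h at 37 C; viability read as ATP content by CellTiter-Glo luminescence.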
# IL1B secr inh – blocks inflammasome-driven IL-1 beta release; THP-1 LPS/ATP IL-1B secretion, AlphaLISA, 16 h; active compounds read low; activity change, % at 57.5 µM; 4.7% of 360,000 active; AID 743279; in the data active = activity change below about -50%; inconclusive = mostly about -30% to -49%; also: % is scaled to controls: 0 for no effect and ±100 for the full control effect
#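 THP-1 cells pretreated 1 hr with compounds (up to 57.5 uM final), then stimulated with LPS (250 ng/mL final) plus ATP (1.25 mM final); secreted IL-1B measured by AlphaLISA after 16 hr, decreased signal indicating inhibition.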
# BCR signal inh – inhibitors of chronic active B-cell receptor signaling. ABC-DLBCL IkBa-CBG/CBR reporter, luminescence ratio, 4 h. Potency, µM (series often up to 46.1 µM), inactives show at the top dose activity change, negative = inhibition, hits mostly inhibitors. 0.05% of 340,000 active. AID 493014; active = well fitted inhibition curve with a large enough effect in the signal ratio, with a control signal flat, not every such curve was filed as active; inconclusive = small, poorly fitted or top-dose-only effect, or effect the other way, or a change in a side signal; the % refers to the signal ratio;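 also: potency is read from the fitted curve at half-maximal effect; plate controls were basal doxycycline-induced cells for no effect and cells given 10 µM MG132 for full effect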
#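 Doxycycline induced both beetle luciferases in TMD8 lymphoma cells; IKK-driven degradation limits the IkappaBalpha-fused green signal, while red luminescence normalises for cell number and nonspecific effects. Compounds tested up to 46 uM, 4 hrs.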
# MCF10A rerep – induces DNA re-replication in MCF 10a normal breast cells; MCF 10A DNA re-replication, Hoechst nuclear intensity, 48 h; Potency, µM (titrated, usually from 46.1 µM), for the others: at the top dose activity, positive = re-replication, actives largely listed as activators; 2.9% of 350,000 active; also: potency is read from the fitted curve at half-maximal effect; % of control where 0% means no effect; nearly all actives have a fitted effect of over 50% in size
# The depositor's hits bear a star; ? = inconclusive; nt = not tested or not shown; ! = not active in a repeat; [ ] = remark or other dose. Unless noted, calls follow the shape of the dose curve; as a rule, active = well fitted curve in the direction sought with a large enough effect; inconclusive = small, poorly fitted or top-dose-only effect, or another doubt; inactive = no such curve, though single readings can be large; an effect the other way counts as inactive or inconclusive.
SMILES,TDP1 cell noCPT,SW480 rereplic,DT40 TDP1 CPT,IL1B secr inh,BCR signal inh,MCF10A rerep
COc1ccc(Cl)cc1NC(=O)CSC1=Nc2ccccc2C2=NC(CC(=O)NCc3cccs3)C(=O)N12 (configuration not stated),23.1µM*,nt,?,nt,nt,nt
O=C(CSc1ncnc2sc3c(c12)CCCC3)c1ccccc1,?,-0.3%,29.1µM*,-15.6,?,17.8%
C#CCOCCOCCOCCNc1nc(N2CCN(C(=O)CCCCCCCCCCNC(=O)Cn3cc(C[C@@H](C)O)nn3)CC2)nc(N2CCN(C(=O)CCCCCCCCCCNC(=O)[C@H](CCCCN)n3cc(C[C@@H](C)CC)nn3)CC2)n1,20.6µM*,-0.1%,16.4µM*,-76.9*,13.4%,?
CCOC(=O)c1c(C)[nH]c(C)c1S(=O)(=O)N1CCC(C(=O)N2CCN(c3ccc(F)cc3)CC2)CC1,-21.0%,nt,-26.3%,nt,-2.8%,nt
COc1ccc([C@H]2N[C@]3(CCCN(Cc4ccc(C(F)(F)F)cc4)C3=O)[C@H]3C(=O)N(Cc4ccccc4)C(=O)[C@@H]23)cc1,18.4µM*,nt,?,0.0,nt,nt
CCOC(=O)c1c(NC(=O)c2cc(=O)c3c(C)cc(C)cc3o2)sc(C)c1C,-9.8%,nt,12.9%,nt,nt,nt
CCN(CC)Cc1cc(Nc2c3ccccc3nc3c4ccccc4n(C)c23)cc(CN(CC)CC)c1O,5.8µM*,?,2.59µM*,-112.5*,nt,?
CC(c1ccccc1)C(Cc1nc2ccccc2[nH]1)c1nc2ccccc2[nH]1 (configuration not stated),nt,nt,nt,nt,-1.9%,nt
COC(=O)CCCC(=O)N(C)CC1CCCN(CCc2ccccc2C)C1 (configuration not stated),?,1.8%,-17.3%,-1.1,nt,-29.6%
COc1cccc(NC(=O)CN(C)C(=O)c2c(C)nn(CC(C)C)c2Cl)c1,12.2%,-2.3%,6.1%,0.0,-1.3%,8.6%
CCN(CC)S(=O)(=O)c1ccc(/C=C/C(=O)N(c2ccccn2)C2CCCCC2)cc1,11.6µM*,15.6%,?,47.0,2.2%,16.1%
CC(C)CCN1CCC[C@]2(N[C@H](c3ccc(C(F)(F)F)cc3)[C@@H]3C(=O)N(Cc4ccccc4)C(=O)[C@@H]32)C1=O,16.4µM*,nt,18.4µM*,-19.5,nt,nt
COc1ccc(NC(=O)COC(=O)CNC(=O)C2CCCCC2)cc1OC,-2.0%,-0.6%,-19.2%,20.9,?,2.0%
O=C(NCCCc1ccc(F)cc1)C1CCC(=O)N(CCN2CCOCC2)C1 (configuration not stated),3.7%,-4.2%,6.8%,4.7,1.5%,-0.7%
CCN(CC(=O)Nc1ccccc1C(F)(F)F)C(=O)CCc1nc2sc3c(c2c(=O)[nH]1)CCCC3,16.4µM*,-6.2%,?,-4.2,-6.6%,?
CCC(=O)Nc1ccc(CC)cc1-c1nc2ccccc2n(CC(=O)Nc2cccc(Cl)c2)c1=O,?,nt,20.6µM*,nt,nt,nt
Cc1cc(S(=O)(=O)N2CCOCC2)ccc1OCC(=O)N1CCCC1,-1.8%,-2.6%,1.2%,7.1,3.5%,10.7%
CC(=O)N1c2ccc(S(=O)(=O)NCCC(=O)Nc3ccc(C)c(Cl)c3)cc2CC1C (configuration not stated),13µM*,1.6%,14.6µM*,88.4,1.9%,6.0%
COCCN(CC(=O)Nc1cccc(C)c1C)C(=O)C1(c2ccc(Cl)cc2)CCC1,?,-12.4%,?,-53.1*,?,78.5%
CCOC(=O)C1=C(CSc2nc3c(cc2C#N)CN(C)CC3)OC(N)=C(C#N)C1c1ccncc1 (configuration not stated),?,?,-26.2%,23.2,-1.6%,?
CSc1ccc(/C=C/C(=O)c2c(O)cc(C)oc2=O)cc1,?,18.4µM*,-100.3%,-19.5,3.2%,?
O=C(CN(Cc1ccco1)C(=O)c1ccc([N+](=O)[O-])cc1)Nc1ccccc1C(F)(F)F,-25.0%,27.9%,-17.2%,-18.2,-3.6%,10.9%
CCCCNC(=O)c1onc(CS(=O)(=O)c2ccccn2)c1C(=O)NCCCC,-13.3%,-2.2%,-1.4%,8.6,-3.9%,13.8%
CCCC1=C([O-])C2N=CC=CC2=[N+](c2ccccn2)C1=O (configuration not stated),-7.3%,6.1%,-8.6%,-10.1,0.7%,-10.5%
COc1ccc([C@H]2N[C@]3(CCCN(Cc4ccc(Cl)cc4)C3=O)[C@H]3C(=O)N(Cc4ccccc4)C(=O)[C@@H]23)cc1,23.1µM*,nt,18.4µM*,-21.7,nt,nt
SMILES,TDP1 cell noCPT,SW480 rereplic,DT40 TDP1 CPT,IL1B secr inh,BCR signal inh,MCF10A rerep
Cc1ccc(N/N=C(\C#N)C(N)=S)cc1C,18.4µM*,20.3%,10.3µM*,-9.2,13.3%,?
Cc1ccc(-n2nc(C)c3c(C(=O)OCC(=O)N(C)C4CCS(=O)(=O)C4)cc(-c4ccccc4)nc32)cc1 (configuration not stated),?,4.0%,-25.8%,-4.3,2.8%,20.6µM*!
CCN(C(=O)c1cccnc1SC)C12CC3CC(CC(C3)C1)C2,20.6µM*,?,?,17.5,2.6%,2.1%
CCCc1nc2ccccc2c(C(=O)OCC(=O)NCc2ccc3c(c2)OCO3)c1CC,?,9.5%,?,-5.0,?,18.4µM*
CC(=O)NCCNc1nc(-c2ccccc2CN(C)C)nc2ccccc12,3.7%,nt,13.3%,nt,nt,nt
Nc1ccnc2c1ncn2[C@@H]1O[C@H](CO)[C@@H](O)[C@H]1O,4.61µM*,nt,11.6µM*,nt,nt,nt
Cc1nnc(NC(=O)c2nn(CC(C)C)c(=O)c3ccccc23)s1,-17.5%,-14.4%,4.0%,13.8,-8.7%,-7.5%
CC[C@@H](C)C(NC(=O)OC(C)(C)C)c1cn([C@@H](Cc2ccc(O)cc2)C(=O)N2CCN(C(=O)OC(C)(C)C)CC2)nn1 (some centres not stated),?,75.5%,?,-17.1,8.7%,4.3%
COc1ccccc1N1CCN(c2nc(C)nc3c2oc2ccccc23)CC1,2.82µM*,?,3.16µM*,-10.0,?,?
CNc1ncnc2ccc(-c3ccccc3OC)cc12,20.6µM*,nt,?,nt,nt,nt
CNC[C@H]1OCCCC[C@H](C)Oc2ccc(NC(=O)CCCN(C)C)cc2C(=O)N([C@H](C)CO)C[C@@H]1C,-30.1%,nt,-21.7%,10.8,nt,nt
O=c1c2ccccc2n(Cc2ccccc2F)c(=O)n1-c1cccc(F)c1,14.6µM*,nt,?,nt,nt,nt
CCO[C@@H]1OC(C(=O)N2CCN(C)CC2)=C[C@H](C2CCCCC2)[C@H]1CCCO,5.0%,-15.1%,-17.5%,-0.1,11.7%,25.3%
